Out of some 5,500 compounds screened, about 2,000 (36%) were called active. Roughly 18% stayed inconclusive and do not appear here. Cut-off read from the data, not from the text of the source: active = normalized growth mostly below about 0.91 (no sharp cut-off); inconclusive = no clear call, values can overlap the other calls; inactive = mostly above about 0.92. The list shows a part of the results.
Assay: chemical genetic growth profiling, strain panel (AID 1159580);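 note: tested at 20 µM; growth read once vehicle control cultures reached saturation at 30 °C; 1 = growth at the plate median or of vehicle wells; lower values mean less growth of the strain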
Settings: S. cerevisiae deletion strains, growth OD
[1] = locus YAL021C, strain ccr4, stronger effect = lower value
[2] = locus YAL026C, strain drs2, stronger effect = lower value
[3] = locus YAL030W, strain snc1, stronger effect = lower value
[4] = locus YBL061C, strain skt5, stronger effect = lower value
[5] = locus YBR009C, strain hhf1, stronger effect = lower value
[6] = locus YBR023C, strain chs3, stronger effect = lower value
[7] = locus YBR171W, strain sec66, stronger effect = lower value
[8] = locus YBR231C, strain swc5, stronger effect = lower value
[9] = locus YBR279W, strain paf1, stronger effect = lower value
[10] = locus YCL011C, strain gbp2, stronger effect = lower value
[11] = locus YCL016C, strain dcc1, stronger effect = lower value
[12] = locus YCL061C, strain MRC1, stronger effect = lower value
[13] = locus YCL069W, strain vba3, stronger effect = lower value
[14] = locus YCR088W, strain abp1, stronger effect = lower value
[15] = locus YDL005C, strain med2, stronger effect = lower value
[16] = locus YDL040C, strain nat1, stronger effect = lower value
[17] = locus YDR001C, strain nth1, stronger effect = lower value
[18] = locus YDR069C, strain doa4, stronger effect = lower value
[19] = locus YDR137W, strain rgp1, stronger effect = lower value
[20] = locus YDR159W, strain sac3, stronger effect = lower value
[21] = locus YDR297W, strain sur2, stronger effect = lower value
[22] = locus YDR334W, strain swr1, stronger effect = lower value
[23] = locus YDR335W, strain msn5, stronger effect = lower value
[24] = locus YDR392W, strain spt3, stronger effect = lower value
[25] = locus YEL003W, strain gim4, stronger effect = lower value
[26] = locus YEL037C, strain rad23, stronger effect = lower value
[27] = locus YEL061C, strain CIN8 (second series), stronger effect = lower value
[28] = locus YER015W, strain faa2, stronger effect = lower value
[29] = locus YER016W, strain bim1, stronger effect = lower value
[30] = locus YER111C, strain swi4, stronger effect = lower value
[31] = locus YER155C, strain BEM2 (second series), stronger effect = lower value
[32] = locus YFR010W, strain ubp6, stronger effect = lower value
[33] = locus YGL167C, strain pmr1, stronger effect = lower value
[34] = locus YGL173C, strain kem1, stronger effect = lower value
[35] = locus YGL227W, strain vid30, stronger effect = lower value
[36] = locus YGL240W, strain doc1, stronger effect = lower value
[37] = locus YGL253W, strain hxk2, stronger effect = lower value
[38] = locus YHR013C, strain ard1, stronger effect = lower value
[39] = locus YHR027C, strain rpn1, stronger effect = lower value
[40] = locus YHR030C, strain SLT2, stronger effect = lower value
[41] = locus YHR079C, strain IRE1, stronger effect = lower value
[42] = locus YHR142W, strain chs7, stronger effect = lower value
[43] = locus YJL092W, strain hpr5, stronger effect = lower value
[44] = locus YJL095W, strain BCK1 (second series), stronger effect = lower value
[45] = locus YJL095W, strain BCK1, stronger effect = lower value
[46] = locus YJL115W, strain asf1, stronger effect = lower value
[47] = locus YJL129C, strain trk1, stronger effect = lower value
[48] = locus YJL154C, strain vps35, stronger effect = lower value
[49] = locus YJL164C, strain tpk1, stronger effect = lower value
[50] = locus YJL166W, strain qcr8, stronger effect = lower value
[51] = locus YJR066W, strain TOR1, stronger effect = lower value
[52] = locus YKL160W, strain elf1, stronger effect = lower value
[53] = locus YKR026C, strain gcn3, stronger effect = lower value
[54] = locus YKR091W, strain srl3, stronger effect = lower value
[55] = locus YLL001W, strain dnm1, stronger effect = lower value
[56] = locus YLL026W, stronger effect = lower value
[57] = locus YLL041C, strain sdh2, stronger effect = lower value
[58] = locus YLR027C, strain aat2, stronger effect = lower value
[59] = locus YLR113W, strain HOG1, stronger effect = lower value
[60] = locus YLR221C, strain rsa3, stronger effect = lower value
[61] = locus YLR258W, strain gsy2, stronger effect = lower value
[62] = locus YLR262C, strain YPT6 (second series), stronger effect = lower value
[63] = locus YLR320W, strain mms22, stronger effect = lower value
[64] = locus YLR342W, strain FKS1, stronger effect = lower value
[65] = locus YLR357W, strain rsc2, stronger effect = lower value
[66] = locus YLR370C, strain arc18, stronger effect = lower value
[67] = locus YLR384C, strain iki3, stronger effect = lower value
[68] = locus YML120C, strain ndi1, stronger effect = lower value
[69] = locus YMR058W, strain fet3, stronger effect = lower value
[70] = locus YMR125W, strain sto1, stronger effect = lower value
[71] = locus YMR129W, stronger effect = lower value
[72] = locus YMR205C, strain PFK2, stronger effect = lower value
[73] = locus YMR231W, strain pep5, stronger effect = lower value
[74] = locus YNL071W, strain lat1, stronger effect = lower value
[75] = locus YNL183C, strain NPR1, stronger effect = lower value
[76] = locus YNL209W, strain ssb2, stronger effect = lower value
[77] = locus YNL248C, strain rpa49, stronger effect = lower value
[78] = locus YNL322C, strain KRE1 (second series), stronger effect = lower value
[79] = locus YNR049C, strain mso1, stronger effect = lower value
[80] = locus YOR001W, strain rrp6, stronger effect = lower value
[81] = locus YOR070C, strain gyp1, stronger effect = lower value
[82] = locus YOR080W, strain dia2, stronger effect = lower value
[83] = locus YOR083W, strain WHI5, stronger effect = lower value
[84] = locus YOR106W, strain vam3, stronger effect = lower value
[85] = locus YOR231W, strain MKK1, stronger effect = lower value
[86] = locus YOR265W, strain rbl2, stronger effect = lower value
[87] = locus YOR270C, strain vph1, stronger effect = lower value
[88] = locus YOR290C, strain snf2, stronger effect = lower value
[89] = locus YPL051W, strain arl3, stronger effect = lower value
[90] = locus YPL078C, strain atp4, stronger effect = lower value
[91] = locus YPL106C, strain sse1, stronger effect = lower value
[92] = locus YPL240C, strain hsp82, stronger effect = lower value
[93] = locus YPL256C, strain CLN2, stronger effect = lower value
[94] = locus YAL040C, strain CLN3, stronger effect = lower value
[95] = locus YCL061C, strain MRC1 (second series), stronger effect = lower value
[96] = locus YDR363W, strain ESC2, stronger effect = lower value
[97] = locus YER002W, strain NOP16, stronger effect = lower value
[98] = locus YNL197C, strain WHI3, stronger effect = lower value
[99] = locus YNL224C, strain SQS1, stronger effect = lower value
[100] = locus YNL322C, strain KRE1, stronger effect = lower value
[101] = locus YOR083W, strain WHI5 (second series), stronger effect = lower value

Measured: normalized growth

OC1(c2ccc(Cl)c(C(F)(F)F)c2)CCN(CCCC(c2ccc(F)cc2)c2ccc(F)cc2)CC1
inactive: [40] 0.952 | [41] 0.965 | [45] 0.972 | [51] 0.931 | [59] 0.946 | [75] 0.935 | [85] 0.981 | [93] 0.936
active: [1] 0.0667 | [2] 0.0627 | [3] 0.0597 | [4] 0.0677 | [5] 0.0608 | [6] 0.0682 | [7] 0.0917 | [8] 0.0658 | [9] 0.218 | [10] 0.0588 | [11] 0.0739 | [12] 0.394 | [13] 0.101 | [14] 0.0838 | [15] 0.0778 | [16] 0.109 | [17] 0.0892 | [18] 0.0704 | [19] 0.111 | [20] 0.0866 | locus YDR195W, strain ref2 0.0989 | [21] 0.0586 | [22] 0.0861 | [23] 0.0657 | [24] 0.0888 | [25] 0.0558 | [26] 0.0879 | [27] 0.0952 | [28] 0.0667 | [29] 0.0765 | [30] 0.14 | [31] 0.468 | [32] 0.0981 | [33] 0.0793 | [34] 0.0739 | [35] 0.188 | [36] 0.317 | [37] 0.0755 | [38] 0.148 | [39] 0.067 | [42] 0.0949 | [43] 0.105 | [44] 0.0578 | [46] 0.485 | [47] 0.0811 | [48] 0.0686 | [49] 0.0638 | [50] 0.0607 | [52] 0.348 | [53] 0.132 | [54] 0.0942 | [55] 0.0836 | [56] 0.0586 | [57] 0.0615 | [58] 0.0571 | [60] 0.061 | [61] 0.0676 | [62] 0.0931 | [63] 0.141 | [64] 0.0657 | [65] 0.321 | [66] 0.0708 | [67] 0.127 | [68] 0.057 | [69] 0.0807 | [70] 0.164 | [71] 0.0603 | [72] 0.0884 | [73] 0.0664 | [74] 0.0627 | [76] 0.0684 | [77] 0.196 | [78] 0.479 | [79] 0.12 | [80] 0.0677 | [81] 0.0739 | [82] 0.196 | [83] 0.0883 | [84] 0.0691 | [86] 0.0702 | [87] 0.127 | [88] 0.104 | [89] 0.0821 | [90] 0.216 | [91] 0.0967 | [92] 0.0596

O=C(CCCN1CCC(O)(c2cccc(C(F)(F)F)c2)CC1)c1ccc(F)cc1
inactive: [94] 1.01 | [95] 0.974 | [97] 1.03 | locus YGR078C, strain PAC10, stronger effect = lower value 0.985 | locus YNL153C, strain GIM3, stronger effect = lower value 0.961 | [98] 1.05 | [101] 1.04
active: locus YAL013W, strain DEP1, stronger effect = lower value 0.832 | [96] 0.851 | locus YMR307W, strain GAS1, stronger effect = lower value 0.818 | [99] 1.13 [resistant] | [100] 0.882

CCNC(=O)N1CCN(CCCC(c2ccc(F)cc2)c2ccc(F)cc2)CC1
inactive: [94] 0.994 | [95] 0.99 | locus YDR150W, strain NUM1, stronger effect = lower value 0.982 | [96] 1.04 | [97] 1 | locus YJR075W, strain HOC1, stronger effect = lower value 0.988 | locus YMR263W, strain SAP30, stronger effect = lower value 0.988 | locus YNL175C, strain NOP13, stronger effect = lower value 1.03 | [98] 1.02 | [99] 1.04 | [100] 0.974 | [101] 1 | locus YPL055C, strain LGE1, stronger effect = lower value 0.916

O=C(CCCN1CCN(c2ccccn2)CC1)c1ccc(F)cc1
inactive: [3] 0.989 | [4] 0.968 | [5] 0.964 | [6] 0.969 | [7] 0.954 | [10] 0.971 | [11] 0.95 | [12] 0.993 | [13] 0.977 | [14] 0.992 | [15] 0.984 | [16] 0.984 | [17] 0.983 | [19] 1 | [20] 0.996 | [21] 0.972 | [22] 0.968 | [23] 0.948 | [25] 0.933 | [26] 0.971 | [27] 0.976 | [28] 0.977 | [29] 0.981 | [30] 0.947 | [33] 0.94 | [34] 0.927 | [35] 0.999 | [36] 0.966 | [37] 0.946 | [39] 0.974 | [40] 1.04 | [41] 1.04 | [43] 0.984 | [44] 0.968 | [45] 0.982 | [46] 0.973 | [48] 0.993 | [49] 0.932 | [50] 0.949 | locus YJL187C, strain SWE1, stronger effect = lower value 0.967 | [51] 0.972 | [53] 0.988 | [54] 0.99 | [55] 0.975 | [56] 0.987 | [57] 0.984 | [58] 0.975 | [59] 1.01 | [60] 0.976 | [61] 0.987 | [64] 0.981 | [65] 1.12 | [66] 0.95 | [67] 0.943 | [68] 0.961 | [69] 0.943 | [70] 0.981 | [71] 0.986 | [72] 0.894 | [73] 0.973 | [75] 0.977 | [76] 0.962 | [78] 1.02 | [79] 0.986 | [82] 0.998 | [83] 0.948 | [84] 0.905 | [85] 1.04 | [86] 0.969 | [88] 0.894 | [90] 0.915 | [91] 1.1 | [92] 0.985 | [93] 1.1
active: [1] 0.848 | [2] 0.0899 | [8] 0.855 | [9] 0.93 | [18] 0.858 | locus YDR195W, strain ref2 1.23 [resistant] | [24] 0.606 | [31] 0.436 | [32] 0.868 | [38] 0.746 | [42] 0.87 | [47] 0.811 | [52] 0.9 | [62] 0.821 | [63] 0.57 | [74] 0.781 | [77] 0.876 | [80] 0.789 | [81] 0.392 | [87] 0.541 | [89] 0.905

O=C(CCCN1CCC(O)(c2ccc(Br)cc2)CC1)c1ccc(F)cc1
inactive: [40] 0.959 | [41] 0.976 | [45] 0.962 | [51] 0.937 | [59] 1.02 | [75] 0.902 | [85] 0.981 | [93] 1.02
